Assay results published in PubChem BioAssay (NCATS).
Inconclusive results are not listed. Activity calls are given as the source filed them. Calls come from the whole dose curve; as a rule, active = well fitted cell-killing curve with a large enough effect; inconclusive = small, poorly fitted or top-dose-only effect, or effect the other way; inactive = flat fitted curve, though single readings scatter.

Legend:
Experiment in all cases: Primary qHTS to identify gynecologic anti-cancer compounds using libraries of approved drugs and bioactive compounds (AID 1345084); note: nearly all actives have a fitted effect of over 55% in size
Hek293T = conditions: Gynecologic cancer cell panel viability, ATPlite luminescence, 48 h, control line for the selectivity index; series mostly up to 57.5 µM
Procedure, shortened: (§1)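 48 h compound exposure at 37 C, 5% CO2; five-point qHTS. ATPlite luminescence readout of cell ATP.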

JEG-3 = conditions: Gynecologic cancer cell panel viability, ATPlite luminescence, 48 h; series mostly up to 57.5 µM
Procedure, shortened: as §1

OV90 = conditions: Gynecologic cancer cell panel viability, ATPlite luminescence, 48 h; series mostly up to 57.5 µM
Procedure, shortened: as §1

PA-1 = conditions: Gynecologic cancer cell panel viability, ATPlite luminescence, 48 h; series mostly up to 57.5 µM
Procedure, shortened: as §1

SKOV3 = conditions: Gynecologic cancer cell panel viability, ATPlite luminescence, 48 h; series mostly up to 57.5 µM
Procedure, shortened: as §1

Tov-21-G = conditions: Gynecologic cancer cell panel viability, ATPlite luminescence, 48 h; series mostly up to 57.5 µM
Procedure, shortened: as §1

Tov112D = conditions: Gynecologic cancer cell panel viability, ATPlite luminescence, 48 h; series mostly up to 57.5 µM
Procedure, shortened: as §1
% is set by controls: 0 for no effect and ±100 for the full control effect.

CC(CCC1C(C(=O)O)=CC(=O)CC1(C)C)O[C@@H]1O[C@H](CO)[C@@H](O)[C@H](O)[C@H]1O (stereo partly specified)
inactive: Potency (Hek293T) | Potency (JEG-3) | Potency (OV90) | Potency (PA-1) | Potency (SKOV3) | Potency (Tov-21-G) | Potency (Tov112D)

C=C(C)[C@@H]1CC[C@](C)(O)[C@@H](OC(=O)c2ccccc2)C1
inactive: Potency (Hek293T) | Potency (JEG-3) | Potency (OV90) | Potency (PA-1) | Potency (SKOV3) | Potency (Tov-21-G) | Potency (Tov112D)

C[C@@H]1CC[C@]2(C(=O)O)CC[C@]3(C(=O)O)C(=CCC4[C@@]5(C)CC[C@H](O[C@@H]6O[C@@H](C)[C@H](O[C@@H]7O[C@H](CO)[C@@H](O)[C@H](O)[C@H]7O)[C@@H](O)[C@H]6O)C(C)(C)C5CC[C@]43C)C2[C@H]1C (stereo partly specified)
inactive: Potency (Hek293T) | Potency (JEG-3) | Potency (OV90) | Potency (PA-1) | Potency (SKOV3) | Potency (Tov-21-G) | Potency (Tov112D)

O=C(O[C@H]1[C@@H]2C=CO[C@@H](O[C@@H]3O[C@H](CO)[C@@H](O)[C@H](O)[C@H]3O)[C@@H]2[C@@]2(CO)O[C@@H]12)c1ccc(O)c(O)c1
inactive: Potency (Hek293T) | Potency (JEG-3) | Potency (OV90) | Potency (PA-1) | Potency (SKOV3) | Potency (Tov-21-G) | Potency (Tov112D)

CC1=CCC2C(C)(CO)CCCC2(CO)C1CO (stereo unspecified)
inactive: Potency (Hek293T) | Potency (JEG-3) | Potency (OV90) | Potency (PA-1) | Potency (SKOV3) | Potency (Tov-21-G) | Potency (Tov112D)

CC1[C@@H](O)[C@@H](O)C2[C@]3(C)C(C[C@H]4OC(=O)[C@H](O)[C@]1(O)[C@@]24C)C(C)(O)C[C@H](O)[C@H]3O (stereo partly specified)
inactive: Potency (Hek293T) | Potency (JEG-3) | Potency (OV90) | Potency (PA-1) | Potency (SKOV3) | Potency (Tov-21-G) | Potency (Tov112D)

CC(C)CC(=O)OC[C@H]1O[C@@](COC(=O)CC(C)C)(O[C@H]2O[C@H](CO)[C@@H](O)[C@H](O)[C@H]2OC(=O)CC(C)C)[C@@H](OC(=O)CC(C)C)[C@@H]1O
inactive: Potency (Hek293T) | Potency (JEG-3) | Potency (OV90) | Potency (PA-1) | Potency (SKOV3) | Potency (Tov-21-G) | Potency (Tov112D)

CC(C)(O)C1CC=C(C(=O)OCC2OC(Oc3c(O)cc(C(=O)O)cc3O)C(O)C(O)C2O)CC1 (stereo unspecified)
inactive: Potency (Hek293T) | Potency (JEG-3) | Potency (OV90) | Potency (PA-1) | Potency (SKOV3) | Potency (Tov-21-G) | Potency (Tov112D)

C[C@H]1C[C@H]2[C@@H]3CCC4=CC(=O)C=C[C@]4(C)[C@@]3(F)[C@@H](O)C[C@]2(C)[C@@]1(O)C(=O)COP(=O)(O)O
inactive: Potency (Hek293T) | Potency (JEG-3) | Potency (OV90) | Potency (PA-1) | Potency (SKOV3) | Potency (Tov-21-G) | Potency (Tov112D)

C/C=C/C1=CC2=CC(=O)C(C)(O)C(OC(=O)c3c(C)cc(O)cc3O)C2CO1 (stereo unspecified)
inactive: Potency (Hek293T) | Potency (JEG-3) | Potency (OV90) | Potency (PA-1) | Potency (SKOV3) | Potency (Tov-21-G) | Potency (Tov112D)

O=C(NCc1ccc(OC(F)(F)F)cc1)C1c2ccccc2C(=O)N1C1CCOCC1 (stereo unspecified)
inactive: Potency (Hek293T) | Potency (JEG-3) | Potency (OV90) | Potency (PA-1) | Potency (SKOV3) | Potency (Tov-21-G) | Potency (Tov112D)

C[C@H]1CC[C@@]2(OC1)O[C@H]1CC3C4CC=C5C[C@H](O)C[C@@H](O[C@@H]6O[C@@H](C)[C@H](O)[C@@H](O)[C@H]6O[C@@H]6O[C@@H](C)[C@H](O)[C@@H](O)[C@H]6O)[C@]5(C)C4CC[C@]3(C)[C@H]1[C@@H]2C (stereo partly specified)
inactive: Potency (Hek293T) | Potency (JEG-3) | Potency (OV90) | Potency (PA-1) | Potency (SKOV3) | Potency (Tov-21-G) | Potency (Tov112D)

CCCn1cnc2c(NCc3ccccc3)nc(N[C@H](CC)CO)nc21
inactive: Potency (Hek293T) | Potency (JEG-3) | Potency (OV90) | Potency (PA-1) | Potency (SKOV3) | Potency (Tov-21-G) | Potency (Tov112D)

C/C(=C\CCC(C)(O)c1ccc(C)cc1)C(=O)O (stereo unspecified)
inactive: Potency (Hek293T) | Potency (JEG-3) | Potency (OV90) | Potency (PA-1) | Potency (SKOV3) | Potency (Tov-21-G) | Potency (Tov112D)

CC1CC(O)CC(C)(C)C1(O)CCO (stereo unspecified)
inactive: Potency (Hek293T) | Potency (JEG-3) | Potency (OV90) | Potency (PA-1) | Potency (SKOV3) | Potency (Tov-21-G) | Potency (Tov112D)

CCc1cc2c(=O)c(-c3nc4ccccc4s3)coc2c(CN2CCCCC2)c1O
inactive: Potency (Hek293T) | Potency (JEG-3) | Potency (OV90) | Potency (PA-1) | Potency (SKOV3) | Potency (Tov-21-G) | Potency (Tov112D)

C/C=C(\C)C(=O)O[C@H]1[C@H](O)[C@]2(COC(C)=O)[C@H](O)C[C@]3(C)C(=CCC4[C@@]5(C)CC[C@H](O[C@@H]6O[C@H](C(=O)O)[C@@H](O[C@@H]7O[C@H](CO)[C@@H](O)[C@H](O)[C@H]7O)[C@H](O)[C@H]6O[C@@H]6O[C@H](CO)[C@@H](O)[C@H](O)[C@H]6O)[C@](C)(CO)C5CC[C@]43C)[C@@H]2CC1(C)C (stereo partly specified)
inactive: activity change, negative = cytotoxicity (Hek293T) 5.9% [at 11.6 µM] | activity change, negative = cytotoxicity (JEG-3) -4.88% [at 11.6 µM] | activity change, negative = cytotoxicity (OV90) -1.43% [at 11.6 µM] | activity change, negative = cytotoxicity (PA-1) 25.1% [at 11.6 µM] | activity change, negative = cytotoxicity (SKOV3) 20.3% [at 11.6 µM] | activity change, negative = cytotoxicity (Tov-21-G) 0.503% [at 11.6 µM] | activity change, negative = cytotoxicity (Tov112D) 7.17% [at 11.6 µM]

C=C1CC[C@@H]2[C@](C)(CO[C@@H]3O[C@H](CO)[C@@H](O)[C@H](O)[C@H]3O)CCC[C@@]2(C)[C@@H]1CCC1=CCOC1=O
inactive: Potency (Hek293T) | Potency (JEG-3) | Potency (OV90) | Potency (PA-1) | Potency (SKOV3) | Potency (Tov-21-G) | Potency (Tov112D)
